Sampled rows, rich in hits. Any-hit rate of the full collection: about 1.8%.
PrPC TRFRET – reduces human prion protein on the cell surface | cell surface PrPC, TR-FRET read-out | inhibition, % at 13.8 µM | 370,000 compounds, 0.43% hits; in the data active = inhibition above about 24%; note: 0% = median of the test wells and 100% = reference compound wells
Vc quorum ag-1 – inducers of Vibrio cholerae quorum light production without autoinducers; 350,000 compounds, 0.16% hits; activation, % at 18.7 µM; V. cholerae BH1578 lux reporter, luminescence, 6 h; in the data active = activation mostly above about 9.7%, no sharp cut-off
CCHFV vOTU inh – blocks the CCHF virus ovarian tumor domain protease | inhibition, % at 11.5 µM | CCHFV vOTU protease, Pep-AMC fluorescence | 370,000 compounds, 0.55% hits; in the data active = inhibition above about 30%; note: 0% = vehicle wells with enzyme and 100% = no enzyme wells
MazEF act – increases E. coli MazEF RNase cleavage of RNA. activation, % at 20 µM. FAM/BHQ RNA-DNA oligo cleavage fluorescence, 5 h. 350,000 compounds, 0.32% hits; in the data active = activation above about 50%
Target sequence (P0AE70 whole entry, looked up): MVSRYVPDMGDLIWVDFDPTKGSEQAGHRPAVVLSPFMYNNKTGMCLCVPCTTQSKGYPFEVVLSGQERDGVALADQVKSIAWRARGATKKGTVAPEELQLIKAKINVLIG
VHR inh abs – blocks human VHR1 dual specificity phosphatase | inhibition, % at 13.3 µM | P51452 | recombinant VHR phosphatase, pNPP absorbance | 290,000 compounds, 0.52% hits; in the data active = inhibition above about 50%
Target sequence (P51452 whole entry, looked up): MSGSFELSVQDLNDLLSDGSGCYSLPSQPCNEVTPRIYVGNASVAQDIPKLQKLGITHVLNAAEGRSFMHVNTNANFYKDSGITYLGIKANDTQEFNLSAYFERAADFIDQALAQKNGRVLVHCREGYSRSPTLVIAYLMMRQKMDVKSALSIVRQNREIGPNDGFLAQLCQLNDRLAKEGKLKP
Y pestis TopoI – Y. pestis Topo-I inhibition via cleavage products; Y. pestis Topo-I cleavage product accumulation, plate reader; activity, % at 10 µM; 360,000 compounds, 0.064% hits; AID 504884; in the data active = activity above about 50%, passing the limit was not always enough
Vc quorum ag-2 – inducers of V. cholerae quorum light production without autoinducers | shares compounds with Vc quorum ag-1 | V. cholerae BH1578 lux reporter, luminescence, 6 h | activation, % at 50 µM | 620 tested, under 10 active; call rule not given here
Numbers without * were called inactive; i = inactive; / = no result given.

SMILES | PrPC TRFRET | Vc quorum ag-1 | CCHFV vOTU inh | MazEF act | VHR inh abs | Y pestis TopoI | others
CCOc1ccccc1NC(=O)COc1ccc2ccc(=O)oc2c1 | 3 | 0 | 1 | -7 | -3 | 6
CCN(CC)CCCNC(=O)c1nn2c(C(F)(F)F)cc(-c3ccccc3)nc2c1Cl | -25 | -1 | 7 | 12 | 60* | -12
Cn1c(=O)cc(Nc2ccccc2)[nH]c1=O | -3 | -1 | -11 | 7 | 38 | 6
Cc1cc(C)c(NC(=O)CN2CCN(C)CC2)c(C)c1 | -1 | 0 | 1 | 13 | -13 | 2
CCOc1ccc(/C=C2/C(=N)N3OC(C)=CC3=NC2=O)cc1OC | 6 | 0 | 18 | -2 | 8 | -2
O=C(CCc1nc(-c2ccccc2)no1)N1CCCC1 | -2 | 313* | 1 | 0 | 4 | -8 | Vc quorum ag-2=565
CC(C)C(C(=O)O)N1C(=O)/C(=C/C=C/c2ccco2)SC1=S (centres undefined) | / | i | / | -30 | 52* | -22
CCNC(=O)CCSc1nnc(-c2ccco2)o1 | -6 | 835* | 8 | -1 | -1 | 0 | Vc quorum ag-2=i
COc1ccccc1CN(C)C(=O)c1ccc(COc2ccccc2)cc1 | 3 | -8 | 2 | 2 | 1 | 42
CCCN(CC1CC1)C(=O)c1ccc(CNC(=O)c2cccc(Br)c2)cc1 | 2 | / | 14 | / | / | /
COc1ccccc1NC(=O)OCCCN1CCC2(CCC(C)CC2)C1=O (centres undefined) | -3 | / | 5 | / | / | /
CC(CCN1CCC(C(O)(c2ccccc2)c2ccccc2)CC1)Oc1cccc(F)c1 (centres undefined) | -10 | / | 1 | / | / | /
CCOc1ccccc1NC(=O)CN(c1ccc(Cl)cc1)S(C)(=O)=O | 5 | 1 | -1 | -4 | 16 | 12
Cc1ccc(-n2nnnc2SCC(=O)NCC2CCCO2)cc1C (centres undefined) | 3 | 12 | -8 | 3 | / | 1 | Vc quorum ag-2=-101
CC(=O)c1cccc(S(=O)(=O)N2CCn3cccc3C2C)c1 (centres undefined) | -3 | i | 9 | -13 | / | 0
COc1cc(/C=N/NC(=O)CC#N)ccc1Oc1nc(Cl)ncc1F | -3 | i | 3 | -27 | 6 | -2
CC(C)CC(=O)Nc1ccccc1N1CCCC1 | 0 | 0 | -11 | 8 | 8 | 1
COc1cc(C2N(c3ccccn3)C(=O)C3CCCN32)cc(OC)c1OC (centres undefined) | 6 | 26* | 6 | 4 | 22 | 8 | Vc quorum ag-2=0
Cc1ccccc1-n1ccnc1SCC(=O)NCC1CCCO1 (centres undefined) | 2 | 15* | -8 | -1 | 4 | -2 | Vc quorum ag-2=0
O=c1[nH]c2ccccc2n1Cc1ccc(Cl)cc1 | -8 | 17* | 5 | -2 | 27 | 6 | Vc quorum ag-2=1
Cc1cc(Cl)ccc1OCC(=O)OCC(=O)NC1CCS(=O)(=O)C1 (centres undefined) | -2 | 14 | 9 | 4 | / | 0 | Vc quorum ag-2=0
CCOc1cc(/C=N/NC(=O)c2cc(C)n(-c3ccc(F)cc3)c2C)ccc1O | -11 | i | 11 | 3 | 2 | -3
Cc1cc(CCCCCCCCc2cc(C)cc(=O)o2)oc(=O)c1 | 3 | 0 | -17 | 0 | -2 | 15
O=C(COC(=O)c1cc(Cl)ccc1Cl)NC1CCCC1 | 11 | 28* | 21 | 6 | -11 | 0 | Vc quorum ag-2=29
CN(CC1CCOCC1)C(=O)CC1C(=O)NCCN1CC(c1ccccc1)c1ccccc1 (centres undefined) | -2 | 1 | 12 | -5 | 36 | 15
SMILES | PrPC TRFRET | Vc quorum ag-1 | CCHFV vOTU inh | MazEF act | VHR inh abs | Y pestis TopoI | others
CCN(C(=S)Nc1cccnc1)c1ccccc1 | -1 | 0 | 4 | 11 | -2 | 1
CCCCC(=O)NC(c1ccc(Cl)cc1Cl)c1ccc2cccnc2c1O (centres undefined) | 7 | -2 | -7 | 6 | 20 | 5
O=C(c1cccc(F)c1F)N(Cc1ccccn1)CC1CCCO1 (centres undefined) | 5 | / | 1 | / | / | /
CCC(C(=O)Nc1nccs1)(C(F)(F)F)C(F)(F)F | 1 | i | -3 | 2 | 22 | 3
NS(=O)(=O)c1ccc(CNC(=O)NC2(c3ccccc3)CC2)cc1 | 7 | 0 | -2 | 0 | 50* | -3
Cc1cc(C(F)(F)F)c2c(N)c(C(=O)NC3CC3)sc2n1 | -16 | 12 | 4 | -2 | 10 | -9 | Vc quorum ag-2=1
CC(=O)c1ccc(NC(=O)COc2ccccc2C(=O)Nc2ccccc2)cc1 | -5 | 140* | 18 | -5 | 22 | 2 | Vc quorum ag-2=0
O=[N+]([O-])c1ccc(S(=O)(=O)NCC(c2cccnc2)N2CCc3ccccc32)cc1 (centres undefined) | -37 | 14 | -5 | 0 | / | -10 | Vc quorum ag-2=0
O=C(Nc1ccccc1[N+](=O)[O-])NC1CCCCN(Cc2ccc(Cl)cc2)C1=O (centres undefined) | -4 | / | 2 | / | / | /
O=C(Nc1cccc(Cl)c1)Nc1ccc(Cl)cn1 | -4 | 32* | -2 | 0 | 0 | 1 | Vc quorum ag-2=-1
CC1=CC(=O)C(C(C)C)=C/C1=C(\c1cc(C(C)C)c(OP(=O)(O)O)cc1C)c1ccccc1C(=O)O | 14 | i | 18 | -2 | 16 | 4
O=C(CNC(=O)c1cccc(S(=O)(=O)N2CCc3ccccc32)c1)Nc1ccc(F)c(F)c1F | 6 | 12 | 26 | -3 | / | 9 | Vc quorum ag-2=5
O=c1cc(-c2ccc(O)cc2)oc2cc(O)cc(O)c12 | -6 | 0 | 8 | 0 | / | -14
Cn1c(SCc2cnc(-c3ccccc3)s2)nnc1C1COc2ccccc2O1 (centres undefined) | 3 | 27* | 1 | -15 | -11 | 17 | Vc quorum ag-2=31
COc1cc(NC(=O)C2=C(C)OCCS2)c(Cl)cc1C(=O)NCCN(C)C | 5 | 34* | 2 | 3 | 44 | -1 | Vc quorum ag-2=1
CCOC(=O)c1c(NC(=O)C2CCCCC2)sc2c1CCN(C(C)C)C2 | -12 | 0 | 5 | 8 | 21 | 37
O=c1c2ccccc2nnn1CSc1nnc2ccccn12 | -4 | 40* | 19 | 1 | 28 | -5 | Vc quorum ag-2=6
Cc1cc(C(=O)OCC(=O)Nc2ccccc2F)c(C)o1 | 4 | 57* | 15 | -2 | 25 | -3 | Vc quorum ag-2=15
CCCCN(C)CCNC(=O)c1ccc2c(c1)NC(=O)C(N1CCCCC1)S2 (centres undefined) | 1 | 17* | 2 | -2 | 24 | 2 | Vc quorum ag-2=0
C=CCOC(=O)C1=C(C)NC(SCC(=O)N(CC)CC)=C(C#N)C1c1ccco1 (centres undefined) | 3 | -7 | 3 | 0 | -12 | 0
O=C(O)c1cccc(Nc2ncnc3c2cnn3-c2ccccc2)c1 | 2 | 17* | 8 | 5 | -16 | -7 | Vc quorum ag-2=0
Cn1c(O)c(C=Nc2ccc(N3CCOCC3)cc2)c(=O)n(C)c1=S | 4 | i | 20 | -40 | 21 | 1
CC(=O)c1ccc(S(=O)(=O)Nc2cccc(-c3ccc4nncn4n3)c2)cc1 | -12 | 23* | -4 | 1 | 25 | -7 | Vc quorum ag-2=0
